Here are results for 14 molecules from PubChem BioAssay.

Assay [1] can be described thus: inhibitors of TNFa-induced NFkB p65 translocation, primary screen, imaging, HUVEC, MLSMR starter and 10KST1 sets (AID 438;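 active = inhibition above 20% together with a positive visual image hit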;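 also: compound added about 3h40 before a 20 min TNFalpha stimulation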;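 as to inhibition: signal is the nuclear over cytoplasmic p65 intensity ratio per well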). To be noted: HUVEC TNFa-induced p65 nuclear translocation; cell count: measured here: nuclei count (cytotoxicity indicator), at 2.08 µM; inhibition: at 2 µM, stronger effect = higher value, 0% TNFa-plus-vehicle, 100% no-TNFa wells.
Assay [2] in a line: reduction of polyQ htt aggregates in cells – imaging, exon1htt(103Q)mCFP cells, high-content imaging, primary screen (AID 483).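 Also: compound exposure lasted 3 days before fixation.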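 As to nuclei count: percent of the per-plate median nuclei count of sample wells.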 To be noted: exon1htt(103Q)mCFP cell line, aggregate imaging, at 2 µM; inhibition of aggregation: stronger effect = higher value; nuclei count: measured here: cell count, toxicity.
Assay [3] in a line: endothelial E-selectin expression blockers – imaging, HUVEC, immunofluorescence, MLSMR starter and 10KST1 sets, primary screen (AID 487;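 active = visually confirmed hit in the image check and inhibition above 20%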;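 as to inhibition: signal is fraction of cell area covered by stained E-selectin grains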;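 as to nuclei count: 100% = median nuclei count of all wells on the same plate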). To be noted: HUVEC TNFalpha-induced E-selectin immunofluorescence imaging, at 2 µM; inhibition: stronger effect = higher value; nuclei count: measured here: cell number, toxicity.
The target in assay [4] is Voltage-gated potassium channel subunit beta-2 (Rattus norvegicus) (UniProt P62483). Briefly: inhibitors of rat Kvbeta2 reductase activity – biochemical, NADPH fluorescence, primary screen (AID 622;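 active = fluorescence slope higher than the sample average by over 3 SD, cut at about -0.22 in these data, passing the limit was not always enough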;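 also: slope of raw intensity against log time taken from 70 to 1610 s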). To be noted: recombinant KvBeta, 4-cyanobenzaldehyde reduction, at 10 µM, stronger effect = higher value.
Voltage-gated potassium channel subunit beta-2 (Rattus norvegicus), sequence (P62483 whole entry, looked up): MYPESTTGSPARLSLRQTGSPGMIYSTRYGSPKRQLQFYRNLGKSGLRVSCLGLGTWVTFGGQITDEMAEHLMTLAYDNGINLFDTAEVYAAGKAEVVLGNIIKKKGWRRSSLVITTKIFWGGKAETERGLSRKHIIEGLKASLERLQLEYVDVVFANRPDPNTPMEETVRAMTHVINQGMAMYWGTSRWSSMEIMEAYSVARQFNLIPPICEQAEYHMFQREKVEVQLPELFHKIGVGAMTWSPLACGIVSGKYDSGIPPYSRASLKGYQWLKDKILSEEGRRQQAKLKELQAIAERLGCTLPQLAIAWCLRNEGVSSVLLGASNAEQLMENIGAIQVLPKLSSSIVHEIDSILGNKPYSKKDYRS
Assay [5] has the same target. Briefly: enhancers of rat Kvbeta2 NADPH turnover – biochemical, NADPH fluorescence, primary screen (AID 623;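 active = NADPH fluorescence slope more negative than the mean of all samples by about 3 SD, 99.7% confidence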;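 also: fluorescence intensity change per second fitted from 20 to 320 s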). The conditions noted are these: Recombinant KvBeta, NADPH fluorescence decrease slope, 10 min; at 10 µM; stronger effect = lower value.
Assay [6] addresses Alpha-2C adrenergic receptor (Homo sapiens) (UniProt P18825). The assay can be described thus: compounds altering alpha2C-coupled GIRK flux – cell-based, HEK293 alpha2C/GIRK1/2, thallium flux, primary screen (AID 624;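 active = fluorescence slope after compound addition differing from the mean of all screened samples at 99.7% confidence, in either direction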;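 also: slope of fluorescence ratio to pre-addition baseline per second over 15 to 24 s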). To be noted: thallium flux BTC fluorescence, at 10 µM, actives lie on both sides.
The nature of assay [7]: blockers of RIG-like receptor reporter activation – cell-based, Sendai virus stimulus, luciferase, 10K MLSCN set, TLR/RLR signaling modifier project, primary screen (AID 602276;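 active = inhibition at or above 50% at 10 µM; inactive = inhibition below 50%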;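 also: firefly luciferase from ISG56 promoter only with Renilla not read in this screen; 0% = Sendai virus plus DMSO and 100% = medium plus DMSO without virus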). To be noted: HEK293 RL24 IRF3 luciferase reporter, at 10 µM, stronger effect = higher value.
A short description of assay [8]: TLR3 IRF3 reporter activation blockers – cell-based, poly I:C stimulus, luciferase, 10K MLSCN set, primary screen (AID 602277;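 active = inhibition of the reporter signal at or above 50%; inactive = inhibition below 50%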). To be noted: HEK293-TLR3 RL24 IRF3 luciferase reporter, at 10 µM, stronger effect = higher value.

Calls of active or inactive are those of the source.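 The calls were made as follows, unless noted: active = visual image review flags a hit and inhibition of aggregation exceeds 20%; inconclusive = visual hit but inhibition at or below 20%; inactive = no hit on visual image review.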

Alpha-2C adrenergic receptor (Homo sapiens), sequence (P18825 whole entry, looked up): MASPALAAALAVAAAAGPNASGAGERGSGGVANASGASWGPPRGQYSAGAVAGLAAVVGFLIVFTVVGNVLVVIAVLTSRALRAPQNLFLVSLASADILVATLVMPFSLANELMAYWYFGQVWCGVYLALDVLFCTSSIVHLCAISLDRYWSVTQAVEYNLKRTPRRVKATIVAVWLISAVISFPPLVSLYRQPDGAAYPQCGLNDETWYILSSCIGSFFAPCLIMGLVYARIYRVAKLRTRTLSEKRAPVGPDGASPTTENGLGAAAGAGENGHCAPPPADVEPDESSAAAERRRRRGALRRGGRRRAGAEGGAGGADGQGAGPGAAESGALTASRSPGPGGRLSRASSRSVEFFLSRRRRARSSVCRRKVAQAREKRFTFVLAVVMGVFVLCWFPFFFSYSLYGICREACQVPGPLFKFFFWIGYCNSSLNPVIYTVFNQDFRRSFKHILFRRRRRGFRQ

Consider `O=C(c1ccc(CNS(=O)(=O)c2cccc(C(F)(F)F)c2)cc1)N1CCOCC1`, for which the cell count in assay [1] came to 237. The inhibition was 11.8% (inactive) in assay [1], 14.7% (inactive) in assay [3], 14.8% (inactive) in assay [7] and 16.9% (inactive) in assay [8]. Besides, in assay [2], the inhibition of aggregation is -1.6% (inactive). For the same molecule, the nuclei count amounted to 80% in assay [2] and 97.4% in assay [3]. The fluorescence slope in assay [4] was -0.387 (inactive). Besides, the NADPH fluorescence slope in assay [5] was -3.8e-05 (inactive). For the same molecule, the slope in assay [6] was 0.00478 (inactive).

Take `CCCS(=O)(=O)N1CCN(Cc2ccc(OCc3ccccc3)c(OC)c2)CC1`: the cell count in assay [1] was determined as 247. For the same molecule, the inhibition is -5% (inactive) in assay [1], -25.9% (inactive) in assay [3], -20.2% (inactive) in assay [7] and -19.3% (inactive) in assay [8]. For the same molecule, the inhibition of aggregation in assay [2] is 9.9% (inactive). Further, the nuclei count in assay [2] came to 79.6%; in assay [3], 101%. The fluorescence slope in assay [4] was -0.549 (inactive). For the same molecule, the NADPH fluorescence slope in assay [5] is -4.2e-05 (inactive). In assay [6], the slope is 0.0062 (inactive).

In the case of `O=C1CCNc2cc3ccccc3cc21`, in assay [1], the cell count worked out at 356. In addition, the inhibition in assay [1] is 2.5% (inactive); in assay [3], 24.1% (inactive); in assay [7], 21.5% (inactive); in assay [8], 32.3% (inactive). The inhibition of aggregation in assay [2] was 32.4% (inactive). The nuclei count in assay [2] came to 80.4%; in assay [3], 99.3%. Besides, in assay [4], the fluorescence slope is -0.472 (inactive). Also, in assay [5], the NADPH fluorescence slope was -0.000147 (inactive). For the same molecule, in assay [6], the slope is 0.00661 (inactive).

For `CCCCOc1ccc(-c2ncc(Cl)cn2)cc1`, the cell count in assay [1] was 469. Further, the inhibition in assay [1] was 3% (inactive); in assay [3], -10% (inactive); in assay [7] it was -30% (inactive); in assay [8] it was -146% (inactive). Also, the inhibition of aggregation in assay [2] was 13.9% (inactive). Further, the values for the nuclei count in assay [2] and in assay [3] were 98.8% and 115%, respectively. For the same molecule, in assay [4], the fluorescence slope is -0.434 (inactive). For the same molecule, the NADPH fluorescence slope in assay [5] was -6.7e-06 (inactive). In addition, the slope in assay [6] was 0.00373 (inactive).

Regarding `COc1ccc(-c2cc3ccc(OCc4nn[nH]n4)cc3oc2=O)cc1`, the cell count in assay [1] turned out to be 399. For the same molecule, the inhibition in assay [1] is -17.5% (inactive); in assay [3], -24.5% (inactive); in assay [7], 8.69% (inactive); in assay [8], -13% (inactive). Moreover, the inhibition of aggregation in assay [2] was 5.4% (inactive). Further, the nuclei count is 81.6% in assay [2] and 84.5% in assay [3]. Besides, in assay [4], the fluorescence slope is -0.00551 (active). Further, the NADPH fluorescence slope in assay [5] was 1.1e-06 (inactive). In assay [6], the slope was 0.00437 (inactive).

Regarding `CC1CCN(C(=O)CSCC(=O)Nc2nc(-c3cccs3)cs2)CC1`, the cell count in assay [1] was 734. Moreover, the inhibition in assay [1] was -3.4% (inactive); in assay [3] it was -38.7% (inactive); in assay [7] it was 4.81% (inactive); in assay [8] it was -0.513% (inactive). Further, the inhibition of aggregation in assay [2] was 17.8% (inactive). The values for the nuclei count in assay [2] and in assay [3] were 94.3% and 114%, respectively. Further, the fluorescence slope in assay [4] was -0.495 (inactive). Also, the NADPH fluorescence slope in assay [5] is -1.9e-05 (inactive). For the same molecule, in assay [6], the slope was 0.00893 (inactive).

As for `COc1ccc(C2/C(=C(/O)c3ccccc3)C(=O)C(=O)N2C)cc1` (centres undefined), the cell count in assay [1] came to 424. The inhibition in assay [1] was -0.5% (inactive); in assay [3], -25.9% (inactive); in assay [7] it was 14.9% (inactive); in assay [8], 37.5% (inactive). The inhibition of aggregation in assay [2] is 7.8% (inactive). In addition, the nuclei count was 106% in assay [2] and 110% in assay [3]. For the same molecule, in assay [4], the fluorescence slope is -0.369 (inactive). Further, the NADPH fluorescence slope in assay [5] is 4.1e-06 (inactive). In addition, the slope in assay [6] was 0.00577 (inactive).

On to `Cc1ccc(NC(=O)c2ccccc2F)nc1`, for which the cell count in assay [1] stood at 336. In addition, the inhibition in assay [1] is -8.1% (inactive); in assay [3], -16.4% (inactive); in assay [7], -16.7% (inactive); in assay [8] it was -41.6% (inactive). Moreover, the inhibition of aggregation in assay [2] is 0.7% (inactive). Also, the nuclei count in assay [2] came to 123%; in assay [3], 111%. For the same molecule, the fluorescence slope in assay [4] was -0.374 (inactive). Also, the NADPH fluorescence slope in assay [5] is -6.3e-05 (inactive). In addition, in assay [6], the slope is 0.00526 (inactive).

Take `COc1ccc(N2CCN(c3oc(COc4ccccc4Cl)nc3C#N)CC2)cc1`: the cell count in assay [1] is 451. In addition, the inhibition was 14.6% (inactive) in assay [1], -33.4% (inactive) in assay [3], 2.05% (inactive) in assay [7] and 15.7% (inactive) in assay [8]. Also, the inhibition of aggregation in assay [2] was 5.4% (inactive). Moreover, the results for the nuclei count in assay [2] and in assay [3] were 95.5% and 104%, respectively. The fluorescence slope in assay [4] is -0.438 (inactive). Besides, the NADPH fluorescence slope in assay [5] is -0.000162 (inactive). Also, the slope in assay [6] is 0.00642 (inactive).

For `COc1cc(NC(=O)Nc2cccc(Cl)c2)c(OC)cc1NC(=O)CN1CCCCC1`, the cell count in assay [1] amounted to 709. The inhibition in assay [1] was -15.2% (inactive); in assay [3], -45.1% (inactive); in assay [7], 14.5% (inactive); in assay [8] it was -1.73% (inactive). In assay [2], the inhibition of aggregation was 1% (inactive). Moreover, the nuclei count in assay [2] was 126%; in assay [3], 132%. Moreover, the fluorescence slope in assay [4] is -0.407 (inactive). Further, the NADPH fluorescence slope in assay [5] is -4e-05 (inactive). For the same molecule, the slope in assay [6] is 0.00392 (inactive).

As to `CCCn1c(=O)c2ccccc2n2c(SCCOc3ccccc3F)nnc12`, in assay [1], the cell count was 574. Besides, the inhibition in assay [1] is -10.2% (inactive); in assay [3] it was 0.6% (inactive); in assay [7], -3.21% (inactive); in assay [8] it was -3.55% (inactive). Besides, the inhibition of aggregation in assay [2] is 4.4% (inactive). In addition, the nuclei count in assay [2] was 85.2%; in assay [3], 156%. Besides, the fluorescence slope in assay [4] is -0.477 (inactive). Besides, the NADPH fluorescence slope in assay [5] was 4.6e-05 (inactive). The slope in assay [6] was 0.00598 (inactive).

As for `COc1ccc(CCNC(=O)C2(C)CCC(=O)N2Cc2ccc3c(c2)OCO3)cc1OC` (centres undefined), the cell count in assay [1] turned out to be 822. The inhibition was 0.6% (inactive) in assay [1], -37.2% (inactive) in assay [3], 8.58% (inactive) in assay [7] and 36.6% (inactive) in assay [8]. Besides, in assay [2], the inhibition of aggregation was 18.7% (inactive). The nuclei count in assay [2] was 106%; in assay [3], 116%. In addition, the fluorescence slope in assay [4] was -0.59 (inactive). The NADPH fluorescence slope in assay [5] is -3.7e-05 (inactive). Besides, the slope in assay [6] was 0.00743 (inactive).

For the molecule `Cc1ccc(-c2cc(C(F)F)nc(NCC3CCCO3)n2)cc1` (centres undefined), the cell count in assay [1] is 647. In addition, the inhibition is 1.4% (inactive) in assay [1], -135% (inactive) in assay [3], -25.4% (inactive) in assay [7] and -60.9% (inactive) in assay [8]. The inhibition of aggregation in assay [2] was 15.9% (inactive). In addition, the nuclei count in assay [2] came out at 87.5%; in assay [3], 128%. Moreover, the fluorescence slope in assay [4] is -0.524 (inactive). The NADPH fluorescence slope in assay [5] is 1.3e-05 (inactive). The slope in assay [6] was 0.00547 (inactive).

Regarding `Cn1cc(CN2CCc3ccccc3C2)c2ccccc21`, the cell count in assay [1] came out at 361. Further, the inhibition was -12.1% (inactive) in assay [1], -62.7% (inactive) in assay [3], 20.8% (inactive) in assay [7] and 37.6% (inactive) in assay [8]. In addition, the inhibition of aggregation in assay [2] was -6.2% (inactive). In addition, the nuclei count in assay [2] amounted to 146%; in assay [3], 110%. Further, the fluorescence slope in assay [4] was -0.408 (inactive). In assay [5], the NADPH fluorescence slope is -0.000148 (inactive). Further, the slope in assay [6] is 0.00535 (inactive).
